Source: PubChem BioAssay AID1159580 (chemical genetic matrix, 2015)
Several values for one entry are separate records, joined by “and”; a condition that tells them apart may be missing. Equal entries are not always repeated. Hit rate of the full screen: of about 5,500 compounds, about 2,000 (36%) were called active. Roughly 18% stayed inconclusive and do not appear here. No stated cut-off is given here; in the data, active means normalized growth mostly below about 0.91 (no sharp cut-off); inconclusive means no clear call, values can overlap the other calls; inactive means mostly above about 0.92. The list shows a part of the results.

Assay: chemical genetic growth profiling, strain panel (AID 1159580);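 further: tested at 20 µM; growth read once vehicle control cultures reached saturation at 30 °C; 1 = growth at the plate median or of vehicle wells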
Conditions: growth OD

Measured: normalized growth

CC(COc1ccccc1)N(CCCl)Cc1ccccc1 (stereo unspecified)
inactive: S. cerevisiae deletion strains, locus YJR075W, strain HOC1, stronger effect = lower value 1.02 | S. cerevisiae deletion strains, locus YKL009W, strain mrt4, stronger effect = lower value 1.04 | S. cerevisiae deletion strains, locus YKL068W, stronger effect = lower value 1.02 | S. cerevisiae deletion strains, locus YKL085W, strain MDH1 (second series), stronger effect = lower value 1.01 | S. cerevisiae deletion strains, locus YKL085W, strain MDH1, stronger effect = lower value 1.01 | S. cerevisiae deletion strains, locus YKL160W, strain elf1, stronger effect = lower value 0.931 | S. cerevisiae deletion strains, locus YKL190W, strain CNB1, stronger effect = lower value 1.01 | S. cerevisiae deletion strains, locus YKR001C, strain vps1, stronger effect = lower value 0.996 | S. cerevisiae deletion strains, locus YKR026C, strain gcn3, stronger effect = lower value 0.985 | S. cerevisiae deletion strains, locus YKR091W, strain srl3, stronger effect = lower value 0.978 | S. cerevisiae deletion strains, locus YLL001W, strain dnm1, stronger effect = lower value 1.03 | S. cerevisiae deletion strains, locus YLL026W, stronger effect = lower value 0.976 | S. cerevisiae deletion strains, locus YLL041C, strain sdh2, stronger effect = lower value 0.979 | S. cerevisiae deletion strains, locus YLR039C, strain RIC1, stronger effect = lower value 0.939 | S. cerevisiae deletion strains, locus YLR058C, strain SHM2, stronger effect = lower value 1.01 | S. cerevisiae deletion strains, locus YLR102C, strain apc9, stronger effect = lower value 1.01 | S. cerevisiae deletion strains, locus YLR113W, strain HOG1, stronger effect = lower value 0.977 | S. cerevisiae deletion strains, locus YLR221C, strain rsa3, stronger effect = lower value 0.995 | S. cerevisiae deletion strains, locus YLR258W, strain gsy2, stronger effect = lower value 0.95 | S. cerevisiae deletion strains, locus YLR262C, strain YPT6 (second series), stronger effect = lower value 0.897 | S. cerevisiae deletion strains, locus YLR262C, strain YPT6, stronger effect = lower value 0.977 | S. cerevisiae deletion strains, locus YLR268W, strain sec22, stronger effect = lower value 1.04 | S. cerevisiae deletion strains, locus YLR320W, strain mms22, stronger effect = lower value 0.985 | S. cerevisiae deletion strains, locus YLR330W, strain CHS5, stronger effect = lower value 1.01 | S. cerevisiae deletion strains, locus YLR342W, strain FKS1 (second series), stronger effect = lower value 0.974 | S. cerevisiae deletion strains, locus YLR342W, strain FKS1, stronger effect = lower value 0.989 | S. cerevisiae deletion strains, locus YLR357W, strain rsc2, stronger effect = lower value 0.969 | S. cerevisiae deletion strains, locus YLR370C, strain arc18, stronger effect = lower value 0.963 | S. cerevisiae deletion strains, locus YLR371W, strain rom2, stronger effect = lower value 1.02 | S. cerevisiae deletion strains, locus YLR384C, strain iki3, stronger effect = lower value 0.999 | S. cerevisiae deletion strains, locus YLR418C, strain cdc73, stronger effect = lower value 0.97 | S. cerevisiae deletion strains, locus YML016C, strain PPZ1, stronger effect = lower value 1 | S. cerevisiae deletion strains, locus YML032C, strain rad52, stronger effect = lower value 1.02 | S. cerevisiae deletion strains, locus YML120C, strain ndi1, stronger effect = lower value 1.01 | S. cerevisiae deletion strains, locus YML124C, strain tub3, stronger effect = lower value 1.01 | S. cerevisiae deletion strains, locus YMR058W, strain fet3, stronger effect = lower value 0.95 | S. cerevisiae deletion strains, locus YMR078C, strain ctf18, stronger effect = lower value 1.02 | S. cerevisiae deletion strains, locus YMR125W, strain sto1, stronger effect = lower value 0.987 | S. cerevisiae deletion strains, locus YMR129W, stronger effect = lower value 0.959 | S. cerevisiae deletion strains, locus YMR205C, strain PFK2, stronger effect = lower value 0.969 | S. cerevisiae deletion strains, locus YMR223W, strain ubp8, stronger effect = lower value 0.99 | S. cerevisiae deletion strains, locus YMR231W, strain pep5, stronger effect = lower value 0.996 | S. cerevisiae deletion strains, locus YMR263W, strain SAP30, stronger effect = lower value 1.01 and 0.995 | S. cerevisiae deletion strains, locus YMR307W, strain GAS1, stronger effect = lower value 1.01 and 1 | S. cerevisiae deletion strains, locus YNL067W, strain RPL9B, stronger effect = lower value 1.03 | S. cerevisiae deletion strains, locus YNL128W, strain TEP1, stronger effect = lower value 1.01 | S. cerevisiae deletion strains, locus YNL153C, strain GIM3, stronger effect = lower value 1.02 | S. cerevisiae deletion strains, locus YNL175C, strain NOP13, stronger effect = lower value 0.996 | S. cerevisiae deletion strains, locus YNL183C, strain NPR1, stronger effect = lower value 0.919 | S. cerevisiae deletion strains, locus YNL197C, strain WHI3, stronger effect = lower value 1.01 | S. cerevisiae deletion strains, locus YNL209W, strain ssb2, stronger effect = lower value 0.953 | S. cerevisiae deletion strains, locus YNL224C, strain SQS1, stronger effect = lower value 0.984 | S. cerevisiae deletion strains, locus YNL233W, strain BNI4, stronger effect = lower value 1.01 | S. cerevisiae deletion strains, locus YNL248C, strain rpa49, stronger effect = lower value 0.894 | S. cerevisiae deletion strains, locus YNL250W, strain rad50, stronger effect = lower value 1 | S. cerevisiae deletion strains, locus YNL271C, strain bni1, stronger effect = lower value 1.01 | S. cerevisiae deletion strains, locus YNL298W, strain CLA4, stronger effect = lower value 1 | S. cerevisiae deletion strains, locus YNL307C, strain MCK1, stronger effect = lower value 1 | S. cerevisiae deletion strains, locus YNL322C, strain KRE1 (second series), stronger effect = lower value 0.923 | S. cerevisiae deletion strains, locus YNL322C, strain KRE1, stronger effect = lower value 1.01 | S. cerevisiae deletion strains, locus YNR049C, strain mso1, stronger effect = lower value 0.975 | S. cerevisiae deletion strains, locus YNR052C, strain pop2, stronger effect = lower value 1.01 | S. cerevisiae deletion strains, locus YOL006C, strain TOP1, stronger effect = lower value 1.07 | S. cerevisiae deletion strains, locus YOL012C, strain htz1 0.857 | S. cerevisiae deletion strains, locus YOL147C, strain pex11, stronger effect = lower value 1.01 | S. cerevisiae deletion strains, locus YOR001W, strain rrp6, stronger effect = lower value 0.996 | S. cerevisiae deletion strains, locus YOR061W, strain CKA2, stronger effect = lower value 1.01 | S. cerevisiae deletion strains, locus YOR069W, strain VPS5, stronger effect = lower value 1.01 | S. cerevisiae deletion strains, locus YOR070C, strain gyp1, stronger effect = lower value 0.979 | S. cerevisiae deletion strains, locus YOR080W, strain dia2, stronger effect = lower value 0.995 | S. cerevisiae deletion strains, locus YOR083W, strain WHI5 (second series), stronger effect = lower value 0.987 | S. cerevisiae deletion strains, locus YOR083W, strain WHI5, stronger effect = lower value 0.9 | S. cerevisiae deletion strains, locus YOR106W, strain vam3, stronger effect = lower value 0.89 | S. cerevisiae deletion strains, locus YOR136W, strain idh2, stronger effect = lower value 1 | S. cerevisiae deletion strains, locus YOR144C, strain elg1, stronger effect = lower value 1.02 | S. cerevisiae deletion strains, locus YOR184W, strain ser1, stronger effect = lower value 0.954 | S. cerevisiae deletion strains, locus YOR231W, strain MKK1, stronger effect = lower value 0.99 | S. cerevisiae deletion strains, locus YOR265W, strain rbl2, stronger effect = lower value 0.997 | S. cerevisiae deletion strains, locus YOR270C, strain vph1, stronger effect = lower value 0.838 | S. cerevisiae deletion strains, locus YOR290C, strain snf2, stronger effect = lower value 0.898 | S. cerevisiae deletion strains, locus YOR316C, strain cot1, stronger effect = lower value 1.02 | S. cerevisiae deletion strains, locus YPL051W, strain arl3, stronger effect = lower value 0.916 | S. cerevisiae deletion strains, locus YPL055C, strain LGE1, stronger effect = lower value 1 | S. cerevisiae deletion strains, locus YPL078C, strain atp4, stronger effect = lower value 0.926 | S. cerevisiae deletion strains, locus YPL106C, strain sse1, stronger effect = lower value 0.949 | S. cerevisiae deletion strains, locus YPL240C, strain hsp82, stronger effect = lower value 0.991 | S. cerevisiae deletion strains, locus YPL241C, strain CIN2, stronger effect = lower value 1 | S. cerevisiae deletion strains, locus YPL256C, strain CLN2, stronger effect = lower value 0.981 | S. cerevisiae deletion strains, locus YPR119W, strain clb2, stronger effect = lower value 1.02 | S. cerevisiae deletion strains, locus YPR141C, strain kar3, stronger effect = lower value 1.01 | S. cerevisiae deletion strains, locus YPR163C, strain tif3, stronger effect = lower value 1.02 | S. cerevisiae deletion strains, locus YPR167C, strain met16, stronger effect = lower value 1.02 | S. cerevisiae deletion strains, strain wtn01, stronger effect = lower value 1.03 | S. cerevisiae strains, strain wild type, stronger effect = lower value 1
active: S. cerevisiae deletion strains, locus YLR027C, strain aat2, stronger effect = lower value 0.924 | S. cerevisiae deletion strains, locus YNL071W, strain lat1, stronger effect = lower value 0.918
